SMILES strings stand for the structures. The panel holds about 83,000 compounds, 20% with a hit somewhere; the sample as a whole holds those more often.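 Interpretation: 100, growth as untreated; towards 0, rising growth inhibition; 0, no net growth; 0 to -100, cell death. Compounds scoring below 10 were considered active.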 Unmarked numbers belong to inactive results. Active and inactive are the calls of the source.

In PubChem BioAssay (NCI) one finds growth data, which are given here for 28 molecules.

Assay in all cases: NCI-60 one-dose screen, 48 h (100 = growth as untreated, 0 = no growth, -100 = all killed)
Settings in all cases: 10 µM unless noted

For assay [1], the system named is SK-MEL-2 melanoma.
Assay [2] concerns EKVX NSCLC.
Assay [3] has as its system SN12C renal.
The subject of assay [4] is UO-31 renal.
For assay [5], the system named is TK-10 renal.
Assay [6] has as its system ACHN renal.
Assay [7] relates to A498 renal.
In assay [8] the test system is CCRF-CEM leukemia.
In assay [9] the test system is MOLT-4 leukemia.

In the case of `CC1(C)C(=O)/C(=C\c2cccnc2)C[C@]2(C)[C@H]3CC[C@@H]4[C@@H](C(=O)/C=C/c5ccncc5)CC[C@@]4(C)[C@]3(C)CC[C@@H]12`, the growth in assay [1] was -3.01% (active); in [2] it was 50.4%; in assay [3] it was 8.09% (active); in assay [4], -94.5% (active); in assay [5], 65.6%; in assay [6], -78.8% (active). Moreover, the growth is 47.3% in [7], 8.73% (active) in [8] and 8.03% (active) in [9].

With `Cn1cc(-c2csc(-c3cn(CCN)c4ccc(Br)cc34)n2)c2cccnc21`, the growth is 110% in [1]; 74.9% in assay [2]; 68.9% in assay [3]; 61.4% in assay [4]; 116% in [5]; 50.8% in [6]. In addition, the growth in assay [7] is 83.9%; in [8], 39.8%; in assay [9] it was 13.5%.

In the case of `C=C1C(=O)O[C@H]2[C@H]1CC/C(COC(=O)NCc1c[nH]c3ccccc13)=C\CC[C@@]1(C)O[C@@H]21`, the growth in assay [1] was 70.5%; in assay [2] it was 84.2%; in assay [3], 44.4%; in [4], -62.7% (active); in assay [5] it was 34.3%; in assay [6] it was -36.2% (active). The results for the growth in assay [7], in [8] and in assay [9] were 102%, 7.29% (active) and 1.16% (active), respectively.

`Cc1cccc(C)c1NC(=O)CSC(=S)N1CCCCC1`: the growth is 97.6% in assay [1]; 97.2% in [2]; 110% in assay [3]; 85.6% in [4]; 89% in [5]; 101% in [6]. The growth in assay [7] is 99.3%; in assay [8], 101%; in assay [9] it was 87.8%.

Regarding `COc1ccc2[nH]c(-c3ccc(Cl)cc3)cc(=O)c2c1`, the growth is 96.3% in assay [1]; 95.2% in assay [2]; 93.6% in [3]; 94.4% in assay [4]; 93.4% in [5]; 103% in [6]. For the same molecule, the growth in [7] was 93.2%; in [8] it was 36.3%; in [9], 99.2%.

Regarding `N#CC1=C(N)Oc2c(sc3c(F)cccc23)C1c1ccc(Cl)cc1` (stereo not drawn), the growth is -3.89% (active) in [1]; 51.4% in [2]; 36.2% in assay [3]; 41.7% in assay [4]; 78.4% in assay [5]; 42% in assay [6]. For the same molecule, the growth is 46.6% in assay [7], 15.1% in assay [8] and 8.38% (active) in [9].

As for `N#Cc1c(-c2ccco2)nc2c(c(-c3ccccc3)nn2-c2ccccc2)c1-c1ccc(O)cc1`, the growth was 70.4% in assay [1]; 56.4% in [2]; 82.4% in assay [3]; 92% in assay [4]; 89.2% in [5]; 72.4% in assay [6]. The growth was 90.9% in assay [7], 41.5% in [8] and 9.84% (active) in assay [9].

For the molecule `Cc1cc(N2CCOCC2)nc(N(CCCNc2ccnc3cc(Cl)ccc23)Cc2ccco2)n1`, the growth in assay [1] is 11.9%; in assay [2] it was 49.4%; in assay [3], 40.4%; in assay [4], 32.2%; in assay [5], 47.9%; in assay [6] it was 46.9%. For the same molecule, the growth is 45.2% in assay [7] and 9.42% (active) in assay [9].

As for `Nc1nc2c3ccncc3cc(-c3cccc(Cl)c3)c2c2cnccc12`, the growth was 59.1% in [1]; 62.2% in [2]; 36.4% in assay [3]; 29.7% in [4]; 32.3% in assay [5]; 26.6% in assay [6]. For the same molecule, the growth in assay [7] is -12% (active); in assay [8], 20%; in [9], 3.17% (active).

`Cn1cc(-c2csc(-c3cn(CCNC(=O)OC(C)(C)C)c4ccccc34)n2)c2cccnc21`: the growth is 88.2% in assay [1]; 67.9% in assay [2]; 87.8% in [3]; 42.7% in assay [4]; 122% in assay [5]; 74.3% in assay [6]. The growth in assay [7] is 82.4%; in [8], 43.4%; in [9] it was 42.3%.

`Cc1cc(N2CCN(C)CC2)nc(N(CCNc2ccnc3cc(Cl)ccc23)Cc2ccco2)n1`: the growth in assay [1] was 55.8%; in assay [2], 57.2%; in assay [3] it was 58.3%; in assay [4] it was 54.8%; in [5], 105%; in [6] it was 54.5%. The figures for the growth in assay [7], in assay [8] and in assay [9] were 73.4%, 14.1% and 28.8%, respectively.

In the case of `Clc1ccc2c(NCCNc3nc(-c4ccccc4)cc(-c4ccccc4)n3)ccnc2c1`, the growth in [1] is -10.9% (active); in assay [2] it was 18.6%; in assay [3], -74.4% (active); in assay [4], -94.3% (active); in assay [5], -8.38% (active); in assay [6] it was -97.2% (active). Also, the growth is 93% in [7], -9.52% (active) in [8] and -32.2% (active) in assay [9].

Regarding `Cn1c(/C(C#N)=C/c2ccc3ccccc3c2)cc2ccccc21`, the growth is 71.7% in assay [1]; 37.4% in [2]; 33.5% in assay [3]; 57.5% in assay [4]; 106% in [5]; 35.4% in [6]. Further, the values for the growth in assay [7], in assay [8] and in assay [9] were 2.85% (active), 11.8% and 19.9%, respectively.

As for `COc1cc(/C=C2\C(=O)N(CC(O)COc3cc(O)c4c(=O)cc(-c5ccccc5)oc4c3)c3ccccc32)cc(OC)c1O` (stereo not drawn), the growth is 82.2% in assay [1]; 78.8% in [2]; 84% in assay [3]; 50.6% in assay [4]; 137% in assay [5]; 80.4% in assay [6]. In addition, the growth in assay [7] was 105%; in assay [8], 59.1%; in [9], 63.8%.

For `CCN1CCN(c2nc(C)cc(N(CCCNc3ccnc4cc(Cl)ccc34)Cc3ccco3)n2)CC1`, the growth in [1] is 75.1%; in assay [2], 63.1%; in assay [3], 50.6%; in assay [4] it was 33.1%; in assay [5] it was 108%; in [6], 30.2%. The growth in assay [7] was 78.1%; in [9], 43.5%.

`COc1ccc(-c2cc(=O)oc3ccc(Cl)cc23)cc1F`: the growth in assay [1] was 36.3%; in assay [2], 38.3%; in assay [3], 30.6%; in assay [4], 48.4%; in assay [5], 62.9%; in [6], 34.8%. The growth in [7] was 2.69% (active); in assay [8] it was 11.8%; in [9], 7.8% (active).

As to `CC1=CC(=O)N(c2cccc3c(N4C(=O)C=C(C)C4=O)cccc23)C1=O`, the growth was 87.5% in assay [1]; 108% in [2]; 93.3% in [3]; 33.3% in assay [4]; 35.3% in assay [5]; 1.27% (active) in assay [6]. Besides, the growth in assay [7] was 124%; in [8], 11.2%; in assay [9] it was 4.75% (active).

`Cn1cc(-c2csc(-c3cn(CCN)c4ccccc34)n2)c2cccnc21`: the growth in assay [1] was 61%; in assay [2] it was 50.4%; in assay [3], 54.1%; in [4], 33.2%; in assay [5] it was 92.9%; in [6], 56.6%. Moreover, the growth was 74.9% in assay [7] and 10.1% in assay [9].

Turning to `COc1cccc(-c2nn(-c3ccccc3)cc2-c2ccnc(NCCCN)c2)c1`, the growth was 26.3% in assay [1]; 66.7% in assay [2]; 50.9% in [3]; 51.6% in [4]; 72.2% in assay [5]; 82.7% in assay [6]. In addition, the growth in assay [7] was 42.3%; in assay [8], 29.3%; in assay [9], 22.9%.

With `COc1ccc(NC(=S)N/N=C/c2ccccc2SSCCC(=O)OC[C@H]2O[C@H](O)[C@H](O)[C@@H](O)[C@@H]2O)cc1`, the growth in assay [1] is 78.9%; in [2] it was 72.9%; in [3] it was 81.2%; in assay [4], 81.4%; in [5], 136%; in assay [6] it was 101%. Further, the growth was 93.4% in assay [7], 92.4% in assay [8] and 65.4% in assay [9].

On to `O=C(N/N=C/c1ccccc1SSc1ccccc1/C=N/NC(=O)c1ccccc1)c1ccccc1`, for which the growth in assay [1] is 24.8%; in [2], 25.8%; in assay [3], 43.4%; in assay [4], 18.6%; in [5], 31.8%; in [6], 15.4%. The growth was 75.8% in [7], 16% in assay [8] and 10.8% in assay [9].

On to `CCCCC[C@H]1C/C=C2/C(=O)C=C[C@@H]2C/C=C\CCCC(=O)O[C@@H](CCCCC)C/C=C2/C(=O)C=C[C@@H]2C/C=C\CCCC(=O)O1`, for which the growth was -60% (active) in assay [1]; -68.3% (active) in [2]; -65.7% (active) in assay [3]; -97.1% (active) in assay [4]; -83.4% (active) in assay [5]; -93.4% (active) in assay [6]. In addition, the growth in assay [7] was -84.8% (active); in assay [8], -3.81% (active); in assay [9], -15.8% (active).

Turning to `Cn1cc(-c2csc(-c3cn(CCCN4CCCCC4)c4ccc(F)cc34)n2)c2cccnc21`, the growth in assay [1] was 93.5%; in assay [2], 77.3%; in assay [3], 83.9%; in [4], 78.2%; in assay [5], 99.7%; in assay [6] it was 83.7%. Further, the figures for the growth in [7], in [8] and in assay [9] were 73.4%, -29.9% (active) and 70.4%, respectively.

Take `CCOC(=O)C1OC1(c1ccccc1)c1ccccc1` (stereo not drawn): the growth in assay [1] was 112%; in [2] it was 101%; in assay [3] it was 98.7%; in assay [4], 88.1%; in assay [5], 107%; in assay [6], 103%. In addition, the growth in [7] was 106%; in assay [8] it was 100%; in [9], 105%.

Consider `Nc1c(Cl)cc(N=Nc2ccccc2)cc1Cl`, for which the growth is 61.3% in assay [1]; 69% in assay [2]; 95.4% in [3]; 62.2% in [4]; 12.8% in [5]; 97.4% in [6]. For the same molecule, the growth is 73.6% in assay [7] and 90.3% in [9].

`COc1ccc(-n2c(/C=C/c3ccc(O)c(OC)c3)cc(/C=C/c3ccc(O)c(OC)c3)nc2=O)cc1`: the growth in [1] is 84.9%; in assay [2] it was 56.7%; in [3], 66.6%; in [4], 47.8%; in assay [5] it was 104%; in assay [6], 69.5%. Further, the growth was 113% in assay [7], 15.2% in [8] and 17.2% in [9].

For the molecule `Cc1ccc(S(=O)(=O)Nc2ccc(-c3cc(-c4cccc(F)c4)c(C#N)c(N)n3)cc2)cc1`, the growth is 17.1% in assay [1]; 51.6% in assay [2]; 11.5% in assay [3]; -88.2% (active) in [4]; -70.8% (active) in assay [5]; -71.9% (active) in assay [6]. Also, the growth in assay [7] is 68.1%; in assay [8] it was 7.69% (active); in assay [9] it was 9.77% (active).

Take `CC/C=C\C[C@H]1CC=C2C(=O)C=C[C@@H]2CC=CCCCC(=O)O[C@@H](CCCCC)CC=C2C(=O)C=C[C@@H]2CC=CCCCC(=O)O[C@@H](CCCCC)CC=C2C(=O)C=C[C@@H]2CC=CCCCC(=O)O[C@@H](CCCCC)CC=C2C(=O)C=C[C@@H]2CC=CCCCC(=O)O1`: the growth in assay [1] was -5.92% [7.9 µM] (active); in assay [2] it was 63.7% [7.9 µM]; in assay [3], -10.5% [7.9 µM] (active); in [4], 9.76% [7.9 µM] (active); in [5], 57.5% [7.9 µM]; in assay [6], 19.6% [7.9 µM]. In addition, the growth is 73.1% [7.9 µM] in assay [7], 9.35% [7.9 µM] (active) in assay [8] and 4.01% [7.9 µM] (active) in [9].
